Experimental data as given in PubChem BioAssay (NCATS).
Where “and” joins values, the source holds several entries; their conditions need not be identical. Equal values may be shown once. Inconclusive results are not listed. Where a structure was tested more than once in an assay, its records may differ in their call. Calls of active or inactive are those of the source. The call rests on the fitted dose curve; in most records, active means well fitted curve in the direction sought with a large enough effect; inconclusive means small, poorly fitted or top-dose-only effect, or another doubt; inactive means no such curve, though single readings can be large; an effect the other way counts as inactive or inconclusive.

Experiments:
[1] = Viability qHTS for spleen associated tyrosine kinase inhibitor (SYKi) naive MV4-11 cells (AID 1963823); further: nearly all actives have a fitted effect of over 40% in size
Procedure, shortened: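 In this viability screen, compounds acted on SYK inhibitor naive MV4-11 cells for three days (72 hr, 37 C). Remaining viable cells were measured by CellTiter-Glo luminescence following a 10 min room-temperature development.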

[2] = Viability qHTS for spleen associated tyrosine kinase inhibitor (SYKi) drug resistant MV4-11 cells (AID 1963824); further: nearly all actives have a fitted effect of over 35% in size
Procedure, shortened: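 SYK-inhibitor-resistant MV4-11 AML cells were seeded at 500 per well onto compound and cultured 72 hours (37 °C, 5% CO2). CellTiter-Glo was then added, and after 10 min at room temperature, luminescence gave viability.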

[3] = Cellular viability qHTS for adrenocortical cancer (ACC) cell line SW-13 (AID 1963989); settings: SW-13 ACC cells viability, CellTiter-Glo, 48 h; activity (max response): stronger effect = lower value; further: nearly all actives have a fitted effect of over 65% in size;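 on activity (max response): cells grown in serum-free medium with ITS supplement; on the % scale 0 is the no-effect control and ±100 the full control effect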
Procedure, shortened: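 SW-13 cells in ITS-supplemented serum-free DMEM were plated overnight, then exposed for 48 h at 37C to compound titrations (up to 46 uM final). Viability was read by CellTiter-Glo luminescence; four-parameter logistic fits gave IC50 and efficacy.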

[4] = Cellular viability qHTS for adrenocortical cancer (ACC) cell line NCI-H295R (AID 1963990); further: nearly all actives have a fitted effect of over 60% in size;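 on activity change, negative = viability loss: 0% = DMSO only wells and -100% = full killing with cytotoxic reference compound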
Procedure, shortened: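 Luminescent ATP read-out (CellTiter-Glo, 20 min RT) after 48 h drug exposure of NCI-H295R cells; a titration up to 46 uM final. Data normalized to doxorubicin (100% inhibition) and DMSO (0%); 4-parameter fit gives IC50, max response.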
Potency means the concentration at half of the fitted maximal effect.

Compound | viability (% of control) [1] | viability, % of control [2] | activity (max response) [3] | activity change, negative = viability loss [4] | Potency [1] | Potency [2] | Potency [4] | Potency [3]
COc1cc2c(cc1OC)CN(CCc1ccc(-n3nnc(-c4cc(OC)c(OC)cc4NC(=O)c4cc(=O)c5ccccc5o4)n3)cc1)CC2 | 79.1% [at 0.588 µM] (inactive) | 98% [at 0.588 µM] (inactive) | -2.39% (inactive) | -5.76% [at 0.587 µM] (inactive) |  |  |  | 
C/C(=N/NC(=O)c1ccncc1)C(=O)O |  |  | 7.83% (inactive) |  | inactive | inactive | inactive | 
COc1ccc(S(=O)(=O)Nc2nnc(CC(C)C)s2)cc1 |  |  | -5.12% (inactive) |  | inactive | inactive | inactive | 
Nc1c(NC/C=C\COc2cc(CN3CCCCC3)ccn2)c(=O)c1=O |  |  | 4.55% (inactive) |  | inactive | inactive | inactive | 
CC[C@]1(O)C[C@@H]2CN(CCc3c([nH]c4ccccc34)[C@@](C(=O)OC)(c3cc4c(cc3OC)N(C)[C@H]3[C@@](O)(C(=O)OC)[C@H](OC(C)=O)[C@]5(CC)C=CCN6CC[C@]43[C@@H]65)C2)C1 |  |  |  |  | 211 nM (active) and 36.6 nM (active) | inactive and 94.4 nM (active) and 18.4 nM (active) | 116 nM (active) and 291 nM (active) | 25.9 nM (active) and 92 nM (active)
COc1cc([C@@H]2c3cc4c(cc3[C@@H](O[C@@H]3O[C@@H]5CO[C@@H](c6cccs6)O[C@H]5[C@H](O)[C@H]3O)[C@H]3COC(=O)[C@H]23)OCO4)cc(OC)c1O |  |  |  |  | 0.0742 µM (active) | 0.0742 µM (active) | 7.08 µM (active) | 2.51 µM (active)
O=C(NCCCNc1nc(Nc2cccc(CN3CCOCC3)c2)ncc1C1CC1)C1CCC1 |  |  | 10.1% (inactive) |  | 0.132 µM (active) | 0.291 µM (active) | inactive | 
CCC(Cc1c(I)cc(I)c(N)c1I)C(=O)O (configuration not stated) |  |  | 1.75% (inactive) |  | inactive | inactive | inactive | 
CCCCCN(CCCOC)C(=O)C(CCC(=O)O)NC(=O)c1ccc(Cl)c(Cl)c1 (configuration not stated) |  |  | 5.62% (inactive) |  | inactive | inactive | inactive | 
C=CCCCCCCCCC(=O)O |  |  | 9.7% (inactive) |  | inactive | inactive | inactive | 
COCc1c(-c2ccc(NC(=O)Nc3cc(C(F)(F)F)ccc3F)c(F)c2)c2c(N)ncnn2c1CN1CCOCC1 |  |  | -5.64% (inactive) |  | 0.0105 µM (active) | 0.0164 µM (active) | inactive | 
CN(C)CCOc1ccc(-c2nc(-c3ccc4c(c3)CC/C4=N\O)c(-c3ccncc3)[nH]2)cc1 |  |  |  |  | 7.42 µM (active) | 5.9 µM (active) | 28.2 µM (active) | 31.6 µM (active)
CC(C)(C)c1nnc(NS(=O)(=O)c2ccc(N)cc2)s1 |  |  | -5.75% (inactive) |  | inactive | inactive | inactive | 
C[C@@H]1CC(=O)Nc2cccc(-c3cnn(C(C)(C)C)c3)c2N1 |  |  | 2.32% (inactive) |  | 14.8 µM (active) | 11.8 µM (active) | inactive | 
CC(=O)OCC(=O)[C@@]12OC(C)(C)O[C@@H]1C[C@H]1[C@@H]3C[C@H](F)C4=CC(=O)C=C[C@]4(C)[C@@]3(F)[C@@H](O)C[C@@]12C |  |  | 10.5% (inactive) and 8.23% (inactive) |  | inactive and 93.4 nM (active) | inactive | inactive | 
NCCCC[C@H](N[C@@H](CCc1ccccc1)C(=O)O)C(=O)N1CCC[C@H]1C(=O)O |  |  | 4.67% (inactive) |  | inactive | inactive | inactive | 
C[C@]12C=CC(=O)C=C1CC[C@@H]1[C@@H]2[C@@H](O)C[C@@]2(C)[C@H]1CC[C@]2(O)C(=O)CO |  |  | -7.97% (inactive) and -0.878% (inactive) |  | inactive | inactive | inactive | 
OCc1ccccc1O[C@@H]1O[C@H](CO)[C@@H](O)[C@H](O)[C@H]1O |  |  | -1.84% (inactive) |  | inactive | inactive | inactive | 
C=CC(=O)N1CC/C(=C\c2ccc(F)c([N+](=O)[O-])c2)C(=O)/C(=C/c2ccc(F)c([N+](=O)[O-])c2)C1 |  |  |  |  | 0.0332 µM (active) | 0.0332 µM (active) | 0.316 µM (active) | 0.794 µM (active)
CCN[C@@H]1C[C@H](N)[C@@H](OC2OC(CN)=CCC2N)[C@H](O)[C@H]1O[C@H]1OC[C@](C)(O)[C@H](NC)[C@H]1O (some centres not stated) | 111% [at 0.588 µM] (inactive) | 115% [at 0.588 µM] (inactive) | -2.24% (inactive) | -3.31% [at 0.587 µM] (inactive) |  |  |  | 
COc1cc(C(=O)NC2CCCNC2)cc(OC)c1OC (configuration not stated) |  |  | 8.49% (inactive) |  | inactive | inactive | inactive | 
CC(=O)Nc1ccc(C(=O)Nc2ccccc2N)cc1 |  |  |  |  | 5.63 µM (active) and 4.68 µM (active) | 3.55 µM (active) and 3.72 µM (active) | 6.31 µM (active) | 11.2 µM (active)

Compound | viability (% of control) [1] | viability, % of control [2] | activity (max response) [3] | activity change, negative = viability loss [4] | Potency [1] | Potency [2] | Potency [4] | Potency [3]
O=C(CCCCCCNC(=O)c1cnc(N(c2ccccc2)c2ccccc2Cl)nc1)NO |  |  |  |  | 3.32 µM (active) | 2.63 µM (active) | 11.2 µM (active) | 14.1 µM (active)
CCN[C@H]1CN(CCCOC)S(=O)(=O)c2sc(S(N)(=O)=O)cc21 |  |  | 7.66% (inactive) |  | inactive | inactive | inactive | 
C=CCc1cccc(/C=N/NC(=O)CN2CCN(Cc3ccccc3)CC2)c1O |  |  |  |  | 7.42 µM (active) | 6.61 µM (active) | 10 µM (active) | 8.91 µM (active)
CCN(CC)C(=O)/C(C#N)=C/c1cc(O)c(O)c([N+](=O)[O-])c1 |  |  | 3.46% (inactive) |  | inactive | 16.8 µM (active) | inactive | 
O=C(Nc1ccc2[nH]nc(-c3ccncc3)c2c1)[C@@H]1CCN(CC(=O)N2CCN(c3ccc(-c4ncccn4)cc3)CC2)C1 |  |  |  |  | 25.9 nM (active) and 525 nM (active) | 23.1 nM (active) and 468 nM (active) | inactive | 4.47 µM (active)
C[C@@H](O[C@H]1OCCN(Cc2n[nH]c(=O)[nH]2)[C@@H]1c1ccc(F)cc1)c1cc(C(F)(F)F)cc(C(F)(F)F)c1 |  |  |  |  | 16.6 µM (active) | 16.6 µM (active) | 25.1 µM (active) | 22.4 µM (active)
C[C@@H]1C(=O)OC2[C@H](O)[C@]34[C@H]5C[C@@H](C(C)(C)C)[C@]36[C@@H](OC(=O)[C@@H]6O)O[C@@]4(C(=O)O5)[C@]21O (some centres not stated) |  |  | 5.05% (inactive) |  | inactive | inactive | inactive | 
Cc1c(-c2ccccc2)oc2c(C(=O)OCCN3CCCCC3)cccc2c1=O |  |  | -7.2% (inactive) |  | inactive | inactive | inactive | 
CN[C@H](CC(C)C)C(=O)N[C@H]1C(=O)N[C@@H](CC(N)=O)C(=O)N[C@H]2C(=O)N[C@H]3C(=O)N[C@H](C(=O)N[C@H](C(=O)O)c4cc(O)cc(O)c4-c4cc3ccc4O)[C@H](O)c3ccc(c(Cl)c3)Oc3cc2cc(c3O[C@@H]2O[C@H](CO)[C@@H](O)[C@H](O)[C@H]2O[C@H]2C[C@](C)(N)[C@H](O)[C@H](C)O2)Oc2ccc(cc2Cl)[C@H]1O |  |  | -12.5% (inactive) |  | inactive | inactive | inactive | 
O=C(O)C1=CO[C@@H](O[C@@H]2O[C@H](CO)[C@@H](O)[C@H](O)[C@H]2O)[C@@H]2C(CO)=CC[C@H]12 |  |  | 7.35% (inactive) |  | 10.1 µM (active) and inactive | 12.8 µM (active) and inactive | inactive | 
C[C@]12CCC3[C@@H](CC[C@H]4NC(=O)C=C[C@]34C)[C@@H]1CC[C@@H]2C(=O)Nc1cc(C(F)(F)F)ccc1C(F)(F)F (some centres not stated) |  |  | -0.361% (inactive) |  | 10.5 µM (active) | 9.34 µM (active) | inactive | 
O=C(NCc1ccc(S(=O)(=O)c2cccc(C(F)(F)F)c2)cc1)c1cnc2[nH]ncc2c1 |  |  |  |  | 0.0118 µM (active) | 0.0105 µM (active) | 0.0178 µM (active) | 0.0282 µM (active)
COc1ccc(CNc2nc(N(CCO)CCO)nc3c2ncn3C(C)C)cc1 |  |  |  |  | 4.11 µM (active) | 5.8 µM (active) | 15.8 µM (active) | 8.91 µM (active)
COc1cc(F)ccc1-c1ncnc(Nc2cccc(CS(C)(=N)=O)c2)n1 (configuration not stated) |  |  |  |  | 1.16 µM (active) | 1.16 µM (active) | 7.08 µM (active) | 6.31 µM (active)
FC(F)(F)c1ccc(CNc2ccc(Cc3c[nH]c4ncccc34)cn2)cc1 |  |  |  |  | 259 nM (active) and 116 nM (active) | 206 nM (active) and 291 nM (active) | 11.2 µM (active) | 10 µM (active)
CN(C)C[C@@H]1CCn2cc(c3ccccc32)C2=C(C(=O)NC2=O)c2cn(c3ccccc23)CCO1 |  |  |  |  | 0.186 µM (active) | 0.417 µM (active) | 31.6 µM (active) | 28.2 µM (active)
[2H]C([2H])([2H])C(O)([C@@H](C)/C=C/[C@@H](C)[C@H]1CC[C@H]2/C(=C/C=C3C[C@@H](O)C[C@H](O)C3)CCC[C@]12C)C([2H])([2H])[2H] |  |  | -26.6% (inactive) |  | 0.0105 µM (active) | 0.468 µM (active) | inactive | 
CC[C@]12CCCN3CCc4c(n(c5ccccc45)[C@@](O)(C(=O)OC)C1)[C@@H]32 |  |  | 1.04% (inactive) |  | inactive | inactive | inactive | 
COc1ccccc1N1CCN(CC(O)COc2cc(OC)c(OC)c(OC)c2)CC1 (configuration not stated) |  |  | 13.2% (inactive) |  | inactive | inactive | inactive | 
CC(C)COCC(CN(Cc1ccccc1)c1ccccc1)N1CCCC1 (configuration not stated) |  |  |  |  | 13.3 µM (active) and 14.8 µM (active) | 15 µM (active) and 11.8 µM (active) | 15.8 µM (active) | 4.11 µM (active) and 28.2 µM (active)
CCN1/C(=C/C(C)=O)Sc2ccc(OC)cc21 |  |  | 3.06% (inactive) |  | 9.2 µM (active) | 8.2 µM (active) | inactive | 
